The target of test [1] is Albumin (Bos taurus) (UniProt P02769). Description: compounds binding labelled BSA control protein – biochemical, small-molecule microarray, Alexa647 label, 635/667 nm fluorescence, artefact control for SMM control protein annotation, profiling panel (AID 1118).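 Also: score merges 667 nm emission intensity and signal-to-noise per printed compound spot.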 Conditions: BSA-A647 binding, fluorescence 635 nm, higher = more signal.
Test [2] in a line: probe aXIP binding to arrayed compounds – biochemical, NeuroSMM set, 635/667 nm fluorescence, primary screen (AID 1119).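 Also: probe is the protein aXip251-270 applied at 1 µg/mL to compound-printed slides; binding of probe to printed compounds measured as 667 nm fluorescence plus signal to noise.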 The following applies: small-molecule microarray, higher = more signal, called active from +8 up or from −8 down.
Test [3] can be described thus: probe aNOTCH3 binding on compound microarray – biochemical, small-molecule microarray, 635/667 nm fluorescence, primary screen (AID 1120).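 Also: probe is a biotin-tagged antibody raised against NOTCH3 rather than NOTCH3 protein; score merges spot fluorescence near 667 nm with spot signal to noise.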 The following applies: higher = more signal.
Test [4] is described as follows: probe aNOTCH2 binding on compound microarray – biochemical, small-molecule microarray, 635/667 nm fluorescence, primary screen (AID 1121).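 Also: score merges feature fluorescence read at 667 nm with its signal to noise.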 The following applies: higher = more signal.
The target of test [5] is Carbonic anhydrase 2 (Homo sapiens) (UniProt P00918). Description: compounds binding carbonic anhydrase 2 – biochemical, small-molecule microarray, Alexa647-labelled CAII, profiling panel (AID 1122). Conditions: CAII-A647 binding fluorescence, higher = more signal.
The nature of test [6]: COS7 lysate on small-molecule microarray, probe aHis, 635 nm (AID 1123).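 Also: z-score combines 667nm fluorescence intensity with signal-to-noise per printed compound spot.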 The following applies: COS7 cell lysate, fluorescence, higher = more signal.
Test [7] in a line: probe aLAP1 signal on lysate-treated microarray – cell lysate, small-molecule microarray, COS7 lysate, primary screen (AID 1124).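 Also: lysate comes from COS7 cells expressing LAP1 and is applied at 0.3 µg/mL; score merges spot fluorescence near 667 nm with signal-to-noise over triplicate slides.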 The following applies: probe aLAP1, fluorescence, higher = more signal.
The subject of test [8] is Sam68 (KHDRBS1). Briefly: compounds binding KHDRBS1 protein – biochemical, small-molecule microarray, 635 nm fluorescence, primary screen (AID 1125).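 Also: score merges 667 nm channel intensity with signal to noise over triplicate slides.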 The following applies: higher = more signal.
Test [9] concerns Chordin-like protein 2 (CHRDL2). Briefly: compounds binding chordin-like 2 – biochemical, small-molecule microarray, 635 nm fluorescence, primary screen (AID 1126).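 Also: printed compound slides probed with Chrdl2 protein at 4 µg/mL for 1 h at 4 C; score merges 667 nm emission intensity with signal to noise over three replicate slides.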 The following applies: fluorescence 635 nm, higher = more signal.
In test [10] the target is Concanavalin-A (Canavalia ensiformis) (UniProt P02866). Briefly: compounds binding concanavalin A lectin – biochemical, small-molecule microarray, Alexa647 label, 635 nm, artefact control for SMM control protein annotation, primary screen (AID 1127).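 Also: z combines 667 nm emission intensity with signal-to-noise across three replicate slides.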 Conditions: ConA-A647 binding fluorescence, higher = more signal.
Sequence of Concanavalin-A (Canavalia ensiformis) (P02866 whole entry, looked up): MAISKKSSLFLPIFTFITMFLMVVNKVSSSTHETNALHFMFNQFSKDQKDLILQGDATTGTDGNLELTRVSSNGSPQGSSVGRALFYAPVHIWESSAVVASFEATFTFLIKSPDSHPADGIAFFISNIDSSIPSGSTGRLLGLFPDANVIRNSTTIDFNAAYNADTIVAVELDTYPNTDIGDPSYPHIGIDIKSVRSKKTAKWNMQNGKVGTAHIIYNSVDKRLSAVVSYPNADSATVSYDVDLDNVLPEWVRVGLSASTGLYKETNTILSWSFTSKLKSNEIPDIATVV
A short description of test [11]: compounds binding Alexa647 anti-His antibody – biochemical, small-molecule microarray, 635 nm fluorescence, artefact control for SMM control protein annotation, primary screen (AID 1128).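 Also: score merges feature fluorescence with signal-to-noise for each printed compound spot.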 Conditions: higher = more signal.
In test [12] the test system is Human papillomavirus type 1a E7 protein (residues 1-88). Description: HPV1a E7 small-molecule binders, primary screen, biochemical, small-molecule microarray, residues 1-88, 635 nm (AID 1129). Conditions: small-molecule microarray binding, fluorescence 635 nm; higher = more signal.
Test [13] addresses Focal adhesion kinase 1 (Homo sapiens) (UniProt Q05397). Description: PTK2 protein binding on printed compound slides – biochemical, small-molecule microarray, 635/667 nm fluorescence, BSA, DTT, primary screen (AID 1130).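 Also: composite of spot emission at 667 nm and signal to noise over triplicate slides.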 The following applies: 635 nm fluorescence, higher = more signal.
In test [14] the test system is Fibrinogen (Alexa647-labelled). Description: Alexa647-fibrinogen binding to printed small molecules – biochemical, small-molecule microarray, 635/667 nm fluorescence, artefact control for SMM control-protein annotation, profiling panel (AID 1131).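 Also: z-score merges 667 nm fluorescence with per-spot signal-to-noise over triplicate slides.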 The following applies: fibrinogen-A647 binding fluorescence, higher = more signal.
Test [15] deals with Follistatin (Homo sapiens) (UniProt P19883). Briefly: FST protein binding to printed compounds – biochemical, small-molecule microarray, 635/667 nm fluorescence, primary screen (AID 1132). Conditions: 635 nm fluorescence, higher = more signal.
Sequence of Follistatin (Homo sapiens) (P19883 whole entry, looked up): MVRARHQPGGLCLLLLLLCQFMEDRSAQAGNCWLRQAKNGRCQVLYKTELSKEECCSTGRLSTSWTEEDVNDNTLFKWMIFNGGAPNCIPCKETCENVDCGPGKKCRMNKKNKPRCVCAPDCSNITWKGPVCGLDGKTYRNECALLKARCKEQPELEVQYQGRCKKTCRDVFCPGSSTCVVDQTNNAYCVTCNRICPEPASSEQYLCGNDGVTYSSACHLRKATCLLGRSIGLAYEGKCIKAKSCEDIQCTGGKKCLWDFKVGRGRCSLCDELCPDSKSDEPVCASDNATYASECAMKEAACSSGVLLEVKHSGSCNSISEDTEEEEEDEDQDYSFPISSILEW
The target in test [16] is Fibroblast growth factor 2 (Homo sapiens) (UniProt P09038). Description: basic fibroblast growth factor binding to printed compounds – biochemical, small-molecule microarray, 635/667 nm fluorescence, primary screen (AID 1133). Conditions: FGF2, fluorescence 635/667, higher = more signal.
Sequence of Fibroblast growth factor 2 (Homo sapiens) (P09038 whole entry, looked up): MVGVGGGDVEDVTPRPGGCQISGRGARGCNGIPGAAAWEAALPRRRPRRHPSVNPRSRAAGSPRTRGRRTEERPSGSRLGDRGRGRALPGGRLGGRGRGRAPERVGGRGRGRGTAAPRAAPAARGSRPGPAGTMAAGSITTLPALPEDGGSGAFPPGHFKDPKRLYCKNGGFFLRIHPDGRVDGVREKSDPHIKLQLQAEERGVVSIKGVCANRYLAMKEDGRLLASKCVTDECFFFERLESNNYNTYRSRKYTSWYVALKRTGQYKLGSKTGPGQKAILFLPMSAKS
The nature of test [17]: JC-1 mitochondrial potential readout, lung cancer cells – cell-based, A549, JC-1 fluorescence, basal, 24 h, 100 nL, profiling panel (AID 1138).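 Also: A549 lung adenocarcinoma cells under basal conditions with no added stimulus; test concentration not given here.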 Conditions: higher = more signal.
For test [18], the system named is Lefty1. Description: Lefty1 protein binding to printed compounds – biochemical, small-molecule microarray, 635/667 nm fluorescence, primary screen (AID 1139). The following applies: fluorescence 635/667, higher = more signal.
Test [19] relates to wheat germ agglutinin (Triticum aestivum), Alexa647-labelled. Description: Alexa647-WGA lectin binding to printed small molecules – biochemical, small-molecule microarray, 635/667 nm fluorescence, artefact control for SMM control-protein annotation, profiling panel (AID 1140).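 Also: score merges 667 nm feature emission with signal to noise over triplicate slides.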 Conditions: WGA-A647 binding, 635 nm fluorescence, higher = more signal.
Test [20] addresses Luciferin 4-monooxygenase (Photinus pyralis) (UniProt P08659). Briefly: inhibition of purified Photinus pyralis luciferase – biochemical, luminescence, purified enzyme, 2006 set, primary screen (AID 1141).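 Also: cell-free assay with purified firefly luciferase at 100 ng per well in PBS; test concentration not given here.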 Conditions: purified firefly luciferase, SteadyGlo luminescence, 30 min; higher = more signal, called active from +8 up or from −8 down.

Active and inactive are the calls of the source.

Sequence of Luciferin 4-monooxygenase (Photinus pyralis) (P08659 whole entry, looked up): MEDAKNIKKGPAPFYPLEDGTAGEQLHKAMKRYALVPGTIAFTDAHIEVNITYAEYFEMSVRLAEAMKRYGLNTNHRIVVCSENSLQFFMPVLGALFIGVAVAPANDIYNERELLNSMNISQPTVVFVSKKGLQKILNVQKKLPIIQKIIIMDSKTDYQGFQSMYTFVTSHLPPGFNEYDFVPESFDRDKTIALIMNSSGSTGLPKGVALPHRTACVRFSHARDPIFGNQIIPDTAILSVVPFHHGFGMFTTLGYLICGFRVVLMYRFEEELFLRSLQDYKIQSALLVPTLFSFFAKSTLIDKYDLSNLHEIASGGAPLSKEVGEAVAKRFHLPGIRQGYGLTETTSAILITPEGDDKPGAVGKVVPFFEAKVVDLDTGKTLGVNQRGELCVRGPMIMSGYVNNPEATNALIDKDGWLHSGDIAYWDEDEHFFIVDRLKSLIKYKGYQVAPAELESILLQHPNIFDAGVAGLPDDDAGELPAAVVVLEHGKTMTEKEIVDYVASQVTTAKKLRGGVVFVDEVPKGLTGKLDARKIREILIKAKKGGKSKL
Sequence of Focal adhesion kinase 1 (Homo sapiens) (Q05397 whole entry, looked up): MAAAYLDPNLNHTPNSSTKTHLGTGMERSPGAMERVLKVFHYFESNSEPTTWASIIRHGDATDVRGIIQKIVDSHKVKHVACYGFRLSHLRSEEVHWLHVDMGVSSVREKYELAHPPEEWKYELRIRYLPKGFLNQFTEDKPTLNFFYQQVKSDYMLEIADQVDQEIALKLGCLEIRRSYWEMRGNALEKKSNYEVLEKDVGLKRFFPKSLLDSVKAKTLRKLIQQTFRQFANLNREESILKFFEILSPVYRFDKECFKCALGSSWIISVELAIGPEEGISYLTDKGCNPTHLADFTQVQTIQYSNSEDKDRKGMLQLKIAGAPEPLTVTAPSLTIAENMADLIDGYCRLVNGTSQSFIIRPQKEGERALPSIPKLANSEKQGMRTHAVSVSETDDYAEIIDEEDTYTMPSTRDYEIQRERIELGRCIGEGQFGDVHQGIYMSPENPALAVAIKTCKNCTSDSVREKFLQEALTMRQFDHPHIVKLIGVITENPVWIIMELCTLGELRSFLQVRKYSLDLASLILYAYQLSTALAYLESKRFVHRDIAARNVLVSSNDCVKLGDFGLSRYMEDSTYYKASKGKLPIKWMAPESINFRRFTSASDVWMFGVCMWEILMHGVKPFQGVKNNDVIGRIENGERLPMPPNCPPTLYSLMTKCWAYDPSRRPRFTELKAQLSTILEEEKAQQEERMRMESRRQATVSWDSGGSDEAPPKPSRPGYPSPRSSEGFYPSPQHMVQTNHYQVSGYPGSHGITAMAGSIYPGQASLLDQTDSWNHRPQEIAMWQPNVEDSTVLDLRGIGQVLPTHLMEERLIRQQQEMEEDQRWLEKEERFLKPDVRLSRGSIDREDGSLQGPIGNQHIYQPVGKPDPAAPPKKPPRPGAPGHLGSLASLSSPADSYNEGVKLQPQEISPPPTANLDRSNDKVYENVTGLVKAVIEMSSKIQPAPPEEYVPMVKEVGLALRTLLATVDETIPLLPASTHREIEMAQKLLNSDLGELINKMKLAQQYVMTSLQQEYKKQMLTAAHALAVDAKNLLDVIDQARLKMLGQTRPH
Sequence of Albumin (Bos taurus) (P02769 whole entry, looked up): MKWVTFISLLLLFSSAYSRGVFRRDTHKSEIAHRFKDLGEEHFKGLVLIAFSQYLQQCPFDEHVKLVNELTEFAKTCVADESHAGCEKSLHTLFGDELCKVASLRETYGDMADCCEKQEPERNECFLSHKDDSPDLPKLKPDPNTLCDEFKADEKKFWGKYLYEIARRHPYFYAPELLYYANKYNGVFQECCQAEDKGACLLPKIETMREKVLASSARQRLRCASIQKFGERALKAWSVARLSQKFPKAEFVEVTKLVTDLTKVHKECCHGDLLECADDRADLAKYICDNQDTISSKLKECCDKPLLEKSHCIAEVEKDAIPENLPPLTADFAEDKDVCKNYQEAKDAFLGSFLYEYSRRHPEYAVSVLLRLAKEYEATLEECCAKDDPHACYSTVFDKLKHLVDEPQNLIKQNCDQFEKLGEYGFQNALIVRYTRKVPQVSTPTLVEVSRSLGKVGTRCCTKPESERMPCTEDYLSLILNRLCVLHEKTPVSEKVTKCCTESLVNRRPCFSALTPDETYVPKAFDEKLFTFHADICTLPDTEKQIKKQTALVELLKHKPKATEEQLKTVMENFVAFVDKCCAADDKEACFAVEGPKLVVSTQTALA

In the case of `CCCCC=C[C@@H](NC(=O)c1ccc(-c2ccccc2)cc1)c1ccccc1`, the composite z-score was 0.43 in [1]; 0.112 in [3]; 0.0065 in [4]; 0.641 in test [5]; 1.08 in test [6]; 1.01 in test [7]. The composite z-score in test [8] is 1.07; in test [9] it was -0.309; in [10], 0.933; in [11], 0.512; in [12] it was 1.19; in [13] it was 0.416. Besides, the composite z-score in test [14] was 0.413; in test [15], -0.107; in test [16], -0.0601; in [18], -0.217; in test [19], 0.535. For the same molecule, the composite Z-score in test [2] is 0.516 (inactive). For the same molecule, the z-score in test [17] was -0.428; in test [20] it was 2.01 (inactive).
Regarding `COC(=O)Cn1c(C(=O)N(C)C)cc2c1C[C@H]1CN(C(=O)c3ccccc3)[C@@](Cc3ccc(F)cc3)(C(=O)OC)[C@@H]21`, the composite z-score in test [1] was determined as 0.944; in [3] it was 0.541; in test [4] it was 0.267; in test [5], 0.884; in test [6], 0.56; in [7], 0.108. The composite z-score in test [8] was -0.167; in test [9], 0.0171; in test [10], 0.136; in [11], 2.12; in test [12], 1.02; in test [13], 1.25. In addition, the composite z-score is 0.19 in test [14]; -0.258 in test [15]; 0.386 in test [16]; -0.278 in [18]; 1.3 in [19]. Moreover, the composite Z-score in [2] was -0.155 (inactive). In addition, the z-score was 0.354 in [17] and 0.897 (inactive) in [20].
Regarding `C=C(/C(=C/C[C@H](OC(=O)c1ccncc1)c1ccc(CO)o1)c1cc(C(=O)OC)ccc1OC)C(C)C`, the composite z-score in test [1] was 0.0703; in test [3], -0.0414; in test [4] it was -0.116; in test [5] it was 0.541; in test [6], 1.4; in [7], 0.285. Further, the composite z-score in test [8] is 1.05; in [9], 0.85; in [10], 0.557; in [11], 2; in test [12], 1.02; in test [13], -0.0585. For the same molecule, the composite z-score came to 0.448 in test [14]; 1.07 in [15]; 1.21 in test [16]; 1.14 in test [18]; 0.433 in test [19]. Besides, the composite Z-score in test [2] was -0.442 (inactive). For the same molecule, the z-score in test [17] is -0.432; in test [20], -1.32 (inactive).
In the case of `C=C(/C(=C/C[C@H](OC(C)=O)c1ccccc1OCCO)c1cc(C(=O)OC)ccc1OC)C(C)C`, the composite z-score in test [1] was 0.469; in [3], -0.0782; in test [4], -0.173; in [5] it was 0.491; in test [6] it was 1.26; in test [7], -0.0654. Moreover, the composite z-score in [8] was 0.527; in test [9], -0.152; in test [10] it was 0.548; in test [11], 2.68; in [12], 0.278; in test [13], -0.164. The composite z-score in test [14] was found to be 0.0823; in test [15], 0.494; in [16], 0.428; in test [18], 0.501; in test [19], 0.151. Further, the composite Z-score in test [2] is -0.0127 (inactive). The z-score is -0.139 in test [17] and -0.475 (inactive) in [20].
`O=C(CS)NCCCCCNC(=O)[C@@H]1C[C@@H]2C(=O)N3CCC[C@H]3C(=O)N2[C@@H]1c1cccc(OCCO)c1`: the composite z-score in test [1] is -0.105; in [3], -0.284; in [4], -0.258; in [5] it was 0.747; in [6], 2.18; in test [7], 0.503. Further, the composite z-score in test [8] stood at 0.246; in test [9], 0.712; in test [10], 0.91; in test [11] it was 2.66; in [12] it was 1.21; in test [13] it was 0.515. Besides, the composite z-score in [14] is -0.561; in [15], 1.28; in test [16], 1.24; in test [18], -0.283; in test [19], -0.161. For the same molecule, in test [2], the composite Z-score is 1.11 (inactive). Besides, the z-score is 0.777 in [17] and -1.38 (inactive) in test [20].

The record behind these values is PubChem BioAssay.
